From PubChem BioAssay (NCI)
This is part of a sample that, as a whole, favours compounds with a hit. Of some 83,000 tested, about 20% had one in any assay.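 Single-dose data. Exposure time 48 hours. Values below 10 considered active.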 A number with no mark means an inactive call. The source made the active and inactive calls.

Each molecule was assayed on HL-60(TB) leukemia (assay: NCI-60 one-dose screen, 48 h (100 = growth as untreated, 0 = no growth, -100 = all killed)). Conditions: 10 µM unless noted.
C#CC[C@@H]1C[C@]2(C)[C@H]3CC[C@@H]4[C@H]5[C@H](C(=C)C)CC[C@]5(C(=O)O)CC[C@@]4(C)[C@]3(C)CC[C@H]2C(C)(C)[C@H]1O gave a growth of 44.2%. CN(C)C(=S)SCN1C(=O)c2ccc([N+](=O)[O-])cc2S1(=O)=O gave a growth of 75.3%. In the case of C=C(C)[C@@H]1CC[C@]2(C(=O)O)CC[C@]3(C)[C@H](CC[C@@H]4[C@@]5(C)CCC(N)C(C)(C)[C@@H]5CC[C@]43C)[C@@H]12 (stereo partly specified), the growth is reported as -45.5% (active). C[C@]12CC[C@H]3[C@@H](CC[C@H]4C[C@@H](O)CC[C@@]43C)[C@@H]1CC(=O)C2 gave a growth of 83%. Oc1c(I)cc(-c2nc3ccccc3s2)cc1CN(Cc1ccccn1)Cc1ccccn1 was tested, and the growth was 2.06% (active). COc1ccc(NC(=O)[C@@H]2C[C@H]2c2ccccc2)c(C(N)=O)c1 gave a growth of 93.9%. With N/C(=N\c1nc2ccccc2s1)NC(=O)Nc1cccc2ccccc12 the growth was -26.8% (active). For CCOC(=O)CC/C(C)=N\Nc1ccc([N+](=O)[O-])cc1, the growth was 26.4%. COc1ccc(/C=C/C(=O)c2ccc(Oc3ncnc4ccccc34)cc2)cc1OC gave a growth of 54.7%. With CCC(C)C(N)C(=O)NC(CC(C)C)C(=O)N1CCCC1C(=O)NC(Cc1c[nH]c2ccccc12)C(=O)NC(CCCCN)C(=O)NC(Cc1c[nH]c2ccccc12)C(=O)N1CCCC1C(=O)NC(Cc1c[nH]c2ccccc12)C(=O)NC(Cc1c[nH]c2ccccc12)C(=O)N1CCCC1C(=O)NC(Cc1c[nH]c2ccccc12)C(=O)NC(CCCNC(=N)N)C(=O)NC(CCCNC(=N)N)C(N)=O (stereo unspecified) the growth was -2.6% (active). For O=S(=O)(NCC[C@@H]1C[C@H]1c1ccc2ccccc2c1)c1ccc(C(F)(F)F)cc1, the growth was 96.5%. CCOC(=O)c1cc(/C=C/c2ccc(Cl)cc2Cl)on1 showed a growth of 74.2%. With OC(COc1cccc2ccccc12)CN1CCN(c2ccccc2Cl)CC1 (stereo unspecified) the growth was 103%. With O=c1c2cc(F)ccc2sc2c(NCCCNCCO)nc3ccccc3c12 the growth was 6.49% (active). With Cc1cc(N=C2C=CC(=[N+](C)C)C=C2)c(N)cc1N the growth was 122%. For CCC(=C(c1ccc(OCCCN(C)C)cc1)c1ccc(OCCCN(C)C)cc1)c1ccc(Cl)cc1, the growth was -55.3% (active). With COc1ccc(-c2cc3c4c(nc5ccccc5c4c2)CC(c2cc(OC)c(OC)c(OC)c2)O3)cc1 (stereo unspecified) the growth was 106%. Cc1cc(N2CCCCC2)nc(N(CCNc2ccnc3cc(Cl)ccc23)Cc2ccco2)n1 was tested, and the growth was -46.3% (active). With N#Cc1nc(-c2ccc(F)cc2)oc1S(=O)(=O)N1CCOCC1 the growth was 16%. NC(=O)CSc1nc(-c2ccc(F)cc2)cc(-c2ccco2)n1 showed a growth of 108%. Work on COc1cc(/C=C/C(=O)N2CCN(C(=O)/C=C/c3ccccc3)CC2)cc(OC)c1OC yielded a growth of 101%. COc1ccc(-c2conc2-c2ccccc2)cc1 gave a growth of 15.1%. CCCCCCCCCCCC1=NC(C)(C)CN1C(C)(C)CO was tested, and the growth was 58.3%. In the case of Fc1ccc([I+]c2ccc(F)cc2)cc1, the growth is reported as 54.5%. With Nc1cc2c(cc1Br)-c1cc(Cl)ccc1C2=O the growth was 83.8%. CC1=CC(=O)CC(C)(C)[C@@]1(O)/C=C/[C@@H](C)O showed a growth of 110%. In the case of Cc1ccc(-c2onc3c(=O)[nH]nc(-c4ccccc4)c23)cc1, the growth is reported as -8.12% (active). Cc1ccc(N(C(=O)CCc2c[nH]c3ccccc23)[C@H](C(=O)Nc2ccc(Cl)cc2)c2cccc([N+](=O)[O-])c2)cc1 was tested, and the growth was 70.7%. CC(=O)OC1CC2CCC1(C)C2(C)C (stereo unspecified) showed a growth of 103%. In the case of C[C@@H]1CC[C@@H]2[C@@H]1[C@H](OC(=O)c1ccc3ccccc3c1)[C@]1(C3CCCCC3)C[C@@H](OC(=O)CO)[C@@]2(C)O1, the growth is reported as 30.6%. For Cc1cc(C)c([O-])c(CN(C)CCN(C)Cc2cc(C)cc(C)c2[O-])c1.O=C([O-])c1cccc(C(=O)[O-])n1.[Ti+4], the growth was -7.45% (active). In the case of Nc1ccc(Br)cn1, the growth is reported as 75.5%. In the case of C/C(=N\OC(=O)Nc1ccccc1)c1ccccc1, the growth is reported as 119%. O=C(/C=C/c1sc(Cl)nc1Cl)c1ccc(F)cc1 showed a growth of 61.2%. Molecule COc1ccc(C2C=C(c3ccc(N)cc3)N=C3SC=CN32)cc1OC (stereo unspecified) has a growth of 105%. Molecule O=CN1N=C(c2cccc(Nc3ccncc3)c2)CC1c1ccc2c(c1)OCO2 (stereo unspecified) has a growth of 85.5%.
